# Compounds with a hit are over-represented: about 8.1% of the library has one in this group of screens.
# KB-3-1 cytotox: kills parental KB-3-1 adenocarcinoma cells; KB-3-1 viability, CellTiter-Glo ATP luminescence, 72 h; Potency, µM (doses to about 46.1 µM), most hits filed as cytotoxic; actives 1.4% (n = 400,000); AID 1347075; also: % is scaled to controls: 0 for no effect and ±100 for the full control effect; nearly all actives have a fitted effect of over 60% in size
#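 Parental KB-3-1 viability, qHTS format: 72 h compound exposure, 37 °C; CellTiter-Glo; media-only wells and DMSO plates as controls; concentration-effect fits on corrected data.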
# ELG1 repair inh: inhibitors of ELG1-dependent DNA repair in HEK293T cells; HEK293T ELG1-luciferase reporter, luminescence, 16 h; DNA damage induced by 5-fluorouridine; Potency, µM (doses to about 46.1 µM), for the others: top-dose activity change, negative = inhibition, actives largely listed as inhibitors; actives 2.3% (n = 330,000); AID 504467; also: % is scaled to controls: 0 for no effect and ±100 for the full control effect; nearly all actives have a fitted effect of over 55% in size
#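 Luminescence from the luciferase reporter, measured 30 min after ONE-Glo reagent at room temperature, was the read-out. Beforehand, 2,000 cells per well were exposed for 16 hr at 37 °C to 5-fluorouridine together with compound or vehicle.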
# SW480 rerep: inducers of DNA re-replication in SW480 colon cancer cells. SW480 DNA re-replication, Hoechst DNA content imaging, 48 h. Potency, µM (top dose mostly 46.1 µM), without a hit: top-dose re-replication activation, usual class: activators. AID 624297. actives 1.8% (n = 340,000); also: % of control where 0% means no effect; nearly all actives have a fitted effect of over 55% in size
#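 SW480 cells exposed to compounds for 48 hr at 37 C, 5% CO2, then Hoechst-stained 40 min. Nuclear DNA content imaged by fluorescence scanning (405 nm excitation, 500-530 nm emission); re-replication scored as increased high-intensity nuclei.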
# KB-V1 MDR tox: KB-V1 MDR subline cytotoxicity; actives 3.4% (n = 400,000); AID 1347076; KB-V1 MDR cells viability, CellTiter-Glo, 72 h; Potency, µM (titrated, usually from 46.1 µM), actives largely listed as cytotoxic; also: % is scaled to controls: 0 for no effect and ±100 for the full control effect; nearly all actives have a fitted effect of over 60% in size
#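 Potencies derive from concentration-effect curves fitted to normalized luminescence (CellTiter-Glo) of KB-V1 cells treated for 72 h at 37 degrees C in phenol-red-free DMEM containing 10% FBS.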
# MCF10A rerep: DNA re-replication induction in MCF 10a cells; MCF 10A DNA re-replication, Hoechst nuclear intensity, 48 h; Potency, µM (highest dose often 46.1 µM), for the others: top-dose activity, positive = re-replication, usual class: activators; actives 2.9% (n = 350,000); also: % of control where 0% means no effect; nearly all actives have a fitted effect of over 50% in size
# Numbers without * were called inactive; i = inactive; ? = inconclusive; . = no result shown; [ ] = remark or other dose. Calls follow the shape of the dose curve; as a rule, active = well fitted curve in the direction sought with a large enough effect; inconclusive = small, poorly fitted or top-dose-only effect, or another doubt; inactive = no such curve, though single readings can be large; an effect the other way counts as inactive or inconclusive. Potency is read from the fitted curve at half-maximal effect.
SMILES,KB-3-1 cytotox,ELG1 repair inh,SW480 rerep,KB-V1 MDR tox,MCF10A rerep
CC(C)c1ccc(/C=N/NC(=O)c2ccccc2Cl)cc1,14.6µM*,?,13µM*,4.61µM*,5.8µM*
CC1(C)Cc2c(sc3c2c(=N)n(Cc2ccco2)c(=O)n3Cc2ccc(F)cc2)CO1,?,18.4µM*,1.3%,i,14.7%
COc1ccccc1/C=C/C=N/NC(=O)CCn1cnc2ccccc21,i,?,20.6µM*,i,?
Cc1ccccc1NS(=O)(=O)c1ccc(S(=O)(=O)N2CCCC2)cc1,i,.,.,i,.
Cc1cc(SCC(=O)Nc2ncc(Cl)cc2Cl)nc2ccccc12,i,-4.8%,?,6.51µM*,10.7%
CC(C)N(C(=O)COC(=O)c1ccccc1C(=O)c1ccc(Cl)c([N+](=O)[O-])c1)C(C)C,i,?,?,i,?
O=C(NCc1nnc(SCc2ccc(F)cc2)n1-c1ccc(F)cc1)C12CC3CC(CC(C3)C1)C2,23.1µM*,?,0.2%,?,8.6%
O=c1oc2ccccc2cc1-c1cn2ccccc2n1,i,?,?,?,?
O=C(NCc1ccco1)c1ccc2c(c1)C(=O)c1ccccc1-2,i,?,?,?,?
COC(=O)c1c(NC(=O)c2c(-c3ccccc3Cl)noc2C)sc2c1CCC2,i,?,3.8%,?,14.5%
COc1cc(/C=N/Nc2nc(N3CCCCC3)nc(N3CCCCC3)n2)ccc1OC(=O)c1ccco1,.,6.1%,.,.,.
Cc1ccc(Cl)cc1S(=O)(=O)N1CCC(C(=O)NC2CCN(Cc3ccccc3)CC2)CC1,?,5.17µM*,?,i,?
O=C(c1ccccc1)N1CCC(c2nc(-c3ccc(S(=O)(=O)N4CCOCC4)cc3)no2)CC1,i,1.6%,-0.3%,?,2.3%
CSc1ccccc1NC(=O)CN1CCN(S(=O)(=O)c2ccccc2[N+](=O)[O-])CC1,i,?,-6.6%,3.66µM*,21.5%
Cc1c(C(=O)N2CCN(C(=O)c3ccccc3)CC2)oc2ccc(F)cc12,i,18.3µM*,-20.0%,i,33.7%
O=C(N/N=C/c1ccc(F)cc1)c1cccc(NC(=O)c2ccc(F)cc2)c1,?,-3.5%,2.0%,i,20.6µM*
CCOc1ccc(-n2cc(C(=O)Nc3ccccc3OCC)c3cc(OC)c(OC)cc3c2=O)cc1,i,.,.,i,.
CN(C)CCNC(=O)COc1ccc(C23CC4CC(CC(C4)C2)C3)cc1,?,10.3%,?,i,16.4µM*
O=c1[nH]c(CSc2nc(-c3ccc(F)cc3)cs2)nc2ccccc12,i,2.0%,-4.0%,5.8µM*,10.5%
CN1/C(=C/C(=O)c2nc(S(C)(=O)=O)ncc2Cl)C(C)(C)c2ccccc21,?,?,11.6µM*,?,?
O=C(O)CCSc1nnc(CNc2ccc(Cl)cc2)n1Cc1ccccc1,i,-8.7%,0.231µM*,i,1.5%
CC(C)(C)c1ccc(C(=O)NC2CCN(Cc3ccccc3)CC2)cc1,?,-23.1%,16.4µM*,i,-0.8%
CN(c1ccccc1)S(=O)(=O)c1cccc(C(=O)NNC(=O)c2ccccc2)c1,20.6µM*,?,-2.8%,14.6µM*,9.9%
O=C1C2C(C(=O)N1CCN1CCN(Cc3ccc([N+](=O)[O-])cc3)CC1)[C@H]1C=C[C@@H]2C1 (some centres undefined),i,16.4µM*,-6.6%,i,7.8%
CCn1c2ccccc2c2n[nH]c(=S)nc21,?,0.1%,-34.3%,6.51µM*,-1.8%
SMILES,KB-3-1 cytotox,ELG1 repair inh,SW480 rerep,KB-V1 MDR tox,MCF10A rerep
COc1ccc(N2CCN(CCC(=O)c3ccc4ccccc4c3)CC2)cc1,i,0.0%,?,?,10.3µM*
Cc1cc(SCC(=O)N(C)CC(=O)Nc2ccc(F)cc2)nc2ccccc12,i,?,-74.5%,5.17µM*,-53.9%
O=C(Cc1ccc(F)cc1)Nc1cccc2cccnc12,i,29.9%,2.8%,16.4µM*,12.7%
O=C(NCc1cccs1)C1CCN(c2nccs2)CC1,i,-0.8%,-9.1%,i,-5.9%
Cc1ccc(/C=N/Nc2ncc(Cl)cc2Cl)s1,?,?,5.8µM*,?,-1.6%
Cc1cc(C)n(-c2nc3ccccc3n3cnnc23)n1,i,3.0%,-0.9%,i,0.7%
COc1ccc(Cl)cc1NC(=O)CN(C)C(=O)c1cc(=O)c2ccccc2o1,i,?,?,i,29.1%
CCOC(=O)/C=c1\s/c(=C\c2ccc(C(F)(F)F)cc2)c(=O)n1CC(=O)NCc1ccco1,i,?,2.31µM*,i,23.1µM*
Cc1ccc(C)c(CC(=O)N2CCCC(c3cc(C(=O)Nc4ccc5c(c4)OCO5)no3)C2)c1 (centres undefined),i,.,.,i,.
COc1ccc(OC)c(/C=C/C(=O)OCC(=O)NCc2ccccc2)c1,i,-11.6%,0.8%,i,0.6%
CC(=O)O[C@@H]1C[C@H]2C(C)(C)C(=O)C=C[C@]2(C)[C@H]2CC[C@@]3(C)[C@H](c4ccoc4)OC(=O)[C@H]4O[C@]43[C@@]21C,?,?,4.11µM*,?,?
O=Cc1[nH]c2ccccc2c1N(C(=O)CCl)c1ccc([N+](=O)[O-])cc1,i,-7.0%,?,i,?
Cc1ccc(NC(=O)c2cc(S(=O)(=O)N3CCOCC3)cs2)cc1,i,10.9%,2.8%,i,0.2%
CCOC(=O)C1=C(C)N=c2s/c(=C/c3ccc(OCC(=O)O)cc3)c(=O)n2C1c1ccc(F)cc1 (centres undefined),i,-2.7%,-6.0%,i,?
Cc1nc(-n2nnc3ccccc32)c2c3c(sc2n1)CCCC3,?,?,-0.1%,13µM*,?
COc1cc(C#Cc2c(-c3cncn3C)n(C)c3ccc(-c4ccc(OC)nc4)cc23)cc(OC)c1,?,7.3µM*,26.3%,?,?
Cc1nn(-c2ccc(F)cc2)c2sc(C(=O)OCC(=O)N3CCC(C)CC3)cc12,i,-23.8%,20.9%,?,1.5%
CCC(COC)NCc1cn(-c2ccc(OC)cc2)nc1-c1cccc(F)c1 (centres undefined),i,?,?,5.17µM*,16.5%
CCOc1ccc(C(=O)Nc2ccccc2C(=O)O)cc1,i,?,6.4%,i,16.5%
COc1ccc(/C=C2\CCc3ccccc3C2=O)cc1Cn1nc(C)cc1C,?,-24.3%,?,18.4µM*,?
Nc1nc(Nc2ccccc2)nc(NCc2ccccc2)c1[N+](=O)[O-],?,20.6µM*,11.2%,?,12.0%
COc1cccc(NC(=O)Cn2c(=O)n(Cc3ccccc3)c(=O)c3c2c2cc(C)ccc2n3C)c1,i,.,.,i,.
CCN(C(=O)CSc1nc2ccccc2c(=O)n1-c1ccccc1F)C1CCS(=O)(=O)C1 (centres undefined),i,25.5%,0.9%,i,-5.3%
